One assay deals with PLEKHA8. The experiment in a line: pooled miR-30 sensor sort-seq; sequence = guide strand. Conditions: shRNA.
TATCTACAGAATGAACTTGAAT gave a sensor-assay potency score (higher = more potent) of -1.22. Same read-out and setting: then TTCACAAGTGCTCAACTCCATT, with -1.47; and TAATAGGACAATATTCCCCCAC, with -0.473; and ATTTCCAACAAGATCCATCTTA, with 0.673. With TAGGGCTGTCTGGATATCCTTC, the sensor-assay potency score (higher = more potent) was -0.391.

Consider TTGAATTTCACAGACTGCCATT, for which the sensor-assay potency score (higher = more potent) is -0.888. The same measure, in the same setting: then TTCCATTCCATCTTCCTTCCTT, with 0.675. The same measure, in the same setting: the value for TTCAGCAAACTCTTTCTCCTTC was 0.589. TAATATTTCCAACAAGATCCAT came in with a sensor-assay potency score (higher = more potent) of -0.589. TTTCCAACAAGATCCATCTTAA had a sensor-assay potency score (higher = more potent) of -0.407. ATTATCTACAGAATGAACTTGA had a sensor-assay potency score (higher = more potent) of 1.24.

Sequence AATATTTCCAACAAGATCCATC registered a sensor-assay potency score (higher = more potent) of -1.17.

In another assay the target is PLEKHB1. The description is as above. Conditions: shRNA.
Consider TTCCCGTAGGTTCACAGTCAGC, for which the sensor-assay potency score (higher = more potent) is -1.99.

Consider TTGAAGTGGATGAGCACACGGT, for which the sensor-assay potency score (higher = more potent) was -0.311. TATGTCACGGACATTGAAGTGG gave a sensor-assay potency score (higher = more potent) of -0.329.

As to TAGGGCATCATCCTTGGTCTCC, the sensor-assay potency score (higher = more potent) is -0.411. Same read-out and setting: the value for TGAAGTGGATGAGCACACGGTC was -1.12; that for TCATCCTTGGTCTCCGCACAGA was -1.23; that for TCTGTCTCCACAGCCAGCCGCC was -1.23. Turning to TAGTAGTCTTGGTACGGGCTGT, the sensor-assay potency score (higher = more potent) is -0.059.

The sequence TCGTAGTAGTCTTGGTACGGGC showed a sensor-assay potency score (higher = more potent) of -1.27. Sequence TAGTAGCTGCGGACATACGTGG yielded a sensor-assay potency score (higher = more potent) of -1.12.

The sequence TAGGGCGGTCCGTAGTAGCTGC showed a sensor-assay potency score (higher = more potent) of -0.166. On the same count and under the same terms, the value for TCTCATCGTGGTAGTATCCCAG was -0.247.

For the next assay, the target named is PLEKHJ1. Described as above. The conditions noted are these: shRNA.
In the case of TGTACATTCATTCAGCACGGGG, the sensor-assay potency score (higher = more potent) is -1.25.

ATGAACTCGTAGCTGGCCCGAC: the sensor-assay potency score (higher = more potent) was -0.947. On to TAGAAGATGAGGCTTCTCCGCA, for which the sensor-assay potency score (higher = more potent) is -0.0375. Still for that read-out and setting: then TTTGAACAGAACAAGCACCCTG, with 0.823; and TTTATTTGAACAGAACAAGCAC, with 0.502. On to TTCCTGTAGAAGATGAGGCTTC, for which the sensor-assay potency score (higher = more potent) was determined as 0.247. On the same count and under the same terms, the value for TTCGTTCCTGTAGAAGATGAGG was -0.827; that for TTGAACAGAACAAGCACCCTGG was 0.692; that for TATGCCGAACTGTTCCAGGGGG was -0.541. As to TGACACTGCTCCTCGCTGCTGC, the sensor-assay potency score (higher = more potent) was -0.0748. Same read-out and setting: then TTATTTGAACAGAACAAGCACC, with -0.886; and TCAGGGTCCTCAATGAAGCTGA, with -0.114.

Another assay has as its target PLEKHN1. The description is as above. Conditions: shRNA.
For the sequence TAGCAGTCGCTGACATCCTGGC, the sensor-assay potency score (higher = more potent) was -0.66. Same read-out and setting: the value for TTTCTGGAGAAGGAGGCCCGGA was -1.45. Same read-out and setting: the value for TAGCTCCAGGTAGCAGTCGCTG was -1.67.

Sequence TCCAGGTCCAGGATGTCCGTGC came in with a sensor-assay potency score (higher = more potent) of -1.12.

For the origin of these results see the OligoGym collection.
Further: reference of the scale not given here.
